PAX8 inh HTS – lowers PAX8-driven luciferase in RMG-I cells | inhibition, % at 12.6 µM | RMG-I TPO-luciferase reporter, SteadyGlo, 24 h | actives 1.2% (n = 360,000) | AID 652154;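 active = mean replicate inhibition at least 60% with every replicate also reaching 60%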;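 also: luciferase light reporting Pax8 driven TPO promoter activity; plate controls were median of neutral control wells for no effect and mitoxantrone controls for full effect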
Peg3 prom inh – inhibitors of Peg3 promoter. HeLa PEG-Prom luciferase reporter, luminescence, overnight. inhibition, % at 20 µM. actives 1.7% (n = 360,000). AID 588405;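 active = inhibition of at least 50% at 20 µM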
ABHD5 PLIN5 PPI – inhibitors of human ABHD5-perilipin-5 interaction; Split G. princeps luciferase complementation, luminescence, 4 h; Q00G26+Q8WTS1; actives 0.78% (n = 360,000); inhibition, % at 4 µM; AID 602281;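 active = inhibition above the mean inhibition across every tested compound plus 3 SD, cut at about 22% in these data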;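 also: 0% = DMSO only wells and the 100% control is not disclosed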
Target sequence (Q00G26 whole entry, looked up): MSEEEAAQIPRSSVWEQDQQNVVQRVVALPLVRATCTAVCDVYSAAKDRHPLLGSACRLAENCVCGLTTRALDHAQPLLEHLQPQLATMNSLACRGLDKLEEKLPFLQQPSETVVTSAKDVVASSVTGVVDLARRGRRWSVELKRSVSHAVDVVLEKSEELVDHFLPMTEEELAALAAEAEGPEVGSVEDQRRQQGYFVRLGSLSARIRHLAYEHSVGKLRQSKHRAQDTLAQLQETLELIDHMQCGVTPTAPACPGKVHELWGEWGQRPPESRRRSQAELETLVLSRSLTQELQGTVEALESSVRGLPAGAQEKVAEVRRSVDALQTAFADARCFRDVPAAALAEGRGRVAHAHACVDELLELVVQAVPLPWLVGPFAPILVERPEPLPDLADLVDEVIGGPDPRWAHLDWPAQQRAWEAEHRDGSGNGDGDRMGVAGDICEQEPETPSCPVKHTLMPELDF
Target sequence (Q8WTS1 whole entry, looked up): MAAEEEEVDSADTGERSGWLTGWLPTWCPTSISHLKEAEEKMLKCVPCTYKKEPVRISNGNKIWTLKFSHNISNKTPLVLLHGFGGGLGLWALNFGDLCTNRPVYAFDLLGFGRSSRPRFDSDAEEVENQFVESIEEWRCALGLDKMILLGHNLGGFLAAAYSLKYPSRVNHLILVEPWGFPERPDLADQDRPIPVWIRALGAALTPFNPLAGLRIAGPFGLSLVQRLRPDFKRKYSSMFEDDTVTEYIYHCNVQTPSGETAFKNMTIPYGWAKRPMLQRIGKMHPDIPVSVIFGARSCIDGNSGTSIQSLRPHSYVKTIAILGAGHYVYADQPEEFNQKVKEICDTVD
MITF TRPM1 inh – reduces MITF-dependent TRPM1 promoter luciferase signal | AID 488899 | SK-MEL-5 TRPM1 promoter luciferase, 24 h | actives 0.83% (n = 330,000) | inhibition, % at 12.5 µM;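 active = mean inhibition across replicates of 60% or more, whatever share of single replicates reaches that level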
Shn3 inh set2 – Schnurri-3 reporter inhibition in Clone20 osteoblasts. Clone20 osteoblast Shn3 3'UTR firefly luciferase, 24 h. inhibition, % at 12.5 µM. actives 0.52% (n = 360,000);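 active = mean inhibition of at least 75% with every replicate also reaching 75%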;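 also: 0% = median of neutral control wells and 100% = pilot-screen positive control compound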
EWS-Fli inh – EWS/Fli transcriptional activity inhibition; A673 NR0B1-luciferase reporter, viability-normalised; inhibition, % at 12.6 µM; actives 0.67% (n = 350,000);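 active = mean inhibition of at least 50% after viability correction, with every replicate also passing that limit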;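 also: firefly luciferase signal divided by Alamar Blue viability fluorescence both relative to DMSO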
* = called active by the depositor; . = no result given; ! = a repeat was not active. An excerpt weighted towards active compounds, which were near 3% of everything screened.

SMILES	PAX8 inh HTS	Peg3 prom inh	ABHD5 PLIN5 PPI	MITF TRPM1 inh	Shn3 inh set2	EWS-Fli inh
CC1(c2ccc3ccccc3c2)NC(=O)N(CC(=O)N2CCN(Cc3ccc(C#N)cc3)CC2)C1=O (stereo not drawn)	.	-6.2	11.9	22.0	87.6*	.
COc1ccc(C(=O)c2sc(Nc3ccccc3)nc2N)cc1	-7.4	-137.3	-6.2	-94.3	-11.7	-79.0
O=C(CCN1CCOCC1)c1ccc(N2CCCCC2)cc1	-6.4	-25.5	20.8	-39.9	-6.6	30.4
O=C(NC1CCCCC1)C(c1ccc(F)cc1)N(Cc1ccccc1)C(=O)CN1C(=O)c2ccccc2S1(=O)=O (stereo not drawn)	-17.3	67.6*	3.2	5.9	0.7	.
O=C1/C(=N\S(=O)(=O)c2cccs2)C([n+]2cccc(Cc3ccccc3)c2)=C([O-])c2ccccc21	.	34.4	0.7	90.9*	.	.
COc1cc(CNCCNC(=O)c2nonc2N)ccc1OCc1ccc(Cl)cc1	-16.3	88.2*	17.1	-7.1	82.1	-2.0
C[C@@H]1CN([C@H](C)CO)C(=O)c2cc(NS(=O)(=O)c3ccccc3)ccc2O[C@H]1CN(C)C(=O)Nc1ccc(F)cc1	0.3	.	.	.	.	.
CCN1CCN(Cc2ccc(NC(=O)c3cc(NC(=O)C(=O)c4c[nH]c5ccccc45)cc(OC)c3)cc2C(F)(F)F)CC1	95.2*	93.6*	22.4*!	57.5	32.7	54.2*
Fc1ccc(-n2cc(-c3ccccc3)c3c(N4CCOCC4)ncnc32)cc1	38.3	54.3*	-4.2	8.0	26.8	2.0
CN(C)C(=O)c1cc2c(c(-c3cccc(-c4ccccc4F)c3)n1)[C@H](CCO)N(S(C)(=O)=O)C2	.	.	.	.	.	2.0
Cc1cc(C)cc(NC(=O)CCc2nc3sc4c(c3c(=O)[nH]2)CCCC4)c1	54.5	84.3*	-12.3	6.0	-43.8	14.2
C[C@H](CO)N1C[C@H](C)[C@H](CN(C)Cc2ccc(Cl)c(Cl)c2)Oc2ccc(NS(=O)(=O)c3cn(C)cn3)cc2CC1=O	22.6	.	.	.	.	64.7*
CC(=O)Nc1ccc(S(=O)(=O)N(C)c2ccccc2)cc1	.	27.3	-1.5	-2.9	-2.2	.
COc1cc(OC)c2c(-c3ccccc3)cc(=O)oc2c1C(CCN1CCCCC1)c1ccc(N(C)C)cc1 (stereo not drawn)	.	64.6*	11.6	33.3	-11.4	.
COc1ccccc1NC(=O)c1ccccc1NC(=O)c1ccccn1	-0.5	-8.2	-3.8	0.2	-11.1	-18.0
CC(O)(c1cccc(F)c1)c1nc(-c2ccoc2)cs1 (stereo not drawn)	3.2	7.3	20.6	.	-22.0	-2.2
CN(C)C(=O)c1ccc(-c2ccccc2[C@@H]2[C@@H](C#N)N(C(=O)C3CCCC3)[C@@H]2CO)cc1	.	.	.	.	.	-3.8
CCn1c(=N)n(CC(O)c2ccco2)c2ccccc21 (stereo not drawn)	.	3.1	4.0	8.1	-8.3	.
CCCNC(=O)C[C@H]1CC[C@H]2[C@H](COc3ccc(NC(=O)C4CCOCC4)cc3C(=O)N2C)O1	-8.1	.	.	.	.	3.3
CC1(C)Cc2c(sc(NC(=O)c3ccc(C(=O)c4ccccc4)cc3)c2C#N)C(C)(C)N1	-0.2	15.9	1.6	8.5	15.4	3.1
CCc1c(O)nc(SCC(=O)Nc2ccccc2)n(-c2ccccc2)c1=O	.	4.6	-1.1	0.1	95.8*	-17.6
CC(C)C#Cc1cnc2c(c1)C(=O)N([C@@H](C)CO)C[C@@H](C)[C@@H](CN(C)C(=O)Cc1ccncc1)O2	-1.5	.	.	.	.	-3.7
Cc1ccc(S(=O)(=O)N(C)C[C@H]2Oc3c(NC(=O)Nc4ccc(F)cc4)cccc3C(=O)N([C@@H](C)CO)C[C@H]2C)cc1	77.5*	.	.	.	.	30.1
CNC(C)C#Cc1c(-c2cc(OC)c(OC)c(OC)c2)noc1C (stereo not drawn)	0.1	-6.2	3.9	17.0	9.1	6.8
Cc1cnc(C)c(Nc2nc(C(N)CCc3ccccc3)cs2)n1 (stereo not drawn)	8.0	-2.6	11.3	.	1.1	15.6
SMILES	PAX8 inh HTS	Peg3 prom inh	ABHD5 PLIN5 PPI	MITF TRPM1 inh	Shn3 inh set2	EWS-Fli inh
COCC(=O)Nc1ccc2c(c1)C(=O)N(C)[C@@H]1CC[C@@H](CC(=O)NC3CCCC3)O[C@H]1CO2	-4.5	.	.	.	.	7.2
C[C@H]1CCCCO[C@H](CN(C)Cc2ccc(Cl)c(Cl)c2)[C@@H](C)CN([C@@H](C)CO)C(=O)c2cc(NC(=O)c3ccccc3)ccc2O1	66.8*	.	.	.	.	12.9
CCCNC(=O)Nc1ccc2c(c1)OC[C@H](C)N(C(=O)CC)C[C@H](C)[C@@H](OC)CN(C)C2=O	.	.	.	.	.	0.7
COc1ccccc1NC1=C(N2CCCCC2)C(=O)c2ccccc2C1=O	.	64.3*	-31.2	18.7	4.6	.
C[C@@H]1CN([C@@H](C)CO)C(=O)c2cc(C#Cc3cccnc3)cnc2O[C@H]1CN(C)Cc1ccccc1	.	.	.	.	.	-2.3
COc1ccccc1NCC(=O)N/N=C/c1c(O)ccc2ccccc12	40.4	56.0*	-3.1	26.2	54.4	1.5
COc1cc(OC)c2c(-c3ccccc3)cc(=O)oc2c1C(CCN1CCCCC1)c1ccc2c(c1)OCO2 (stereo not drawn)	19.5	101.9*	14.6	45.8	10.7	27.0
Cc1ccc(S(=O)(=O)N(CCCO)CC(O)CON=C2c3ccccc3-c3ccccc32)cc1 (stereo not drawn)	12.2	51.8*	9.8	-12.1	26.1	-11.4
C[C@@H]1CN([C@@H](C)CO)C(=O)Cc2cc(NS(=O)(=O)c3ccccc3)ccc2O[C@H]1CN(C)Cc1ccc(Cl)c(Cl)c1	113.6*	.	.	.	.	2.4
O=C(c1cccc(F)c1)N1CC(=O)N2[C@H](C1)[C@H](c1ccc(/C=C/c3ccccc3)cc1)[C@@H]2CO	63.3*	.	.	.	.	16.7
Cc1c(C(=O)Nc2cccc(C(F)(F)F)c2)oc2ccc(S(=O)(=O)N3CCOCC3)cc12	.	7.0	0.3	41.3	88.0*	2.8
CCC(=O)N1CC2(CN[C@@H](CO)c3c2c2ccc(OC)cc2n3C)C1	.	.	.	.	.	-4.4
CCOC(=O)c1c(CN2CCNCC2)nc2ccc(Cl)cc2c1-c1ccccc1	9.7	105.9*	0.1	89.9*	3.3	20.3
CC(C)[C@H](C)NC(=O)N(C)C[C@@H]1OCc2ccccc2-c2ccccc2C(=O)N([C@H](C)CO)C[C@H]1C	-14.8	.	.	.	.	3.5
CCCCNC(=O)c1ccc2nc(-c3ccco3)c(-c3ccco3)nc2c1	8.9	-6.4	13.5	.	8.3	-28.0
C[C@@H]1CN([C@H](C)CO)C(=O)c2cc(NS(=O)(=O)c3ccc(Cl)cc3)ccc2O[C@@H](C)CCCCO[C@@H]1CN(C)Cc1ccccc1	111.6*	.	.	.	.	7.9
COc1cccc(/C=N/NC(=O)CNC(=O)/C=C\c2ccccc2)c1O	16.1	20.0	1.8	55.2	89.8*	17.6
COc1ccccc1C(=O)Nc1c[nH]c(=O)[nH]c1=O	-3.7	64.5*	-1.1	-0.3	21.7	-1.4
C[C@H](CO)N1C[C@H](C)[C@H](CN(C)S(=O)(=O)c2ccc(Cl)cc2)OCCCC[C@H](C)Oc2ccc(NS(=O)(=O)c3ccc(Cl)cc3)cc2C1=O	80.5*	.	.	.	.	3.8
CCC(=O)N[C@H]1C=C[C@@H](CC(=O)OC)O[C@H]1CO	-4.7	.	.	.	.	-0.4
